The source of these data is PubChem BioAssay (NCATS).

The nature of test [1]: qHTS of pediatric cancer cell lines to identify multiple opportunities for drug repurposing: Primary screen for Rh18 cells (AID 1347102). Further: nearly all actives have a fitted effect of over 65% in size. Further: potency means the concentration at half of the fitted maximal effect. The method, boiled down:
(§1)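 Cells (500-1,000/well) rested 5 h, then received compounds for 48 h; metabolically active cells were measured by CellTiter-Glo luminescence. Final concentrations spanned up to 46 µM (MIPE, 11-point) or 0.59 nM-46 µM (NPC, 8-point) in primary screens, 11-point in follow-ups.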
(In general: qHTS replaces the single test concentration by a dilution series.)

A short description of test [2]: qHTS of pediatric cancer cell lines to identify multiple opportunities for drug repurposing: Primary screen for OHS-50 cells (AID 1347103). Further: nearly all actives have a fitted effect of over 40% in size. Further: potency means the concentration at half of the fitted maximal effect. An outline of the steps: as §1
Test [3] in a line: qHTS of pediatric cancer cell lines to identify multiple opportunities for drug repurposing: Primary screen for RD cells (AID 1347104). Further: nearly all actives have a fitted effect of over 55% in size. Further: potency means the concentration at half of the fitted maximal effect. An outline of the steps: (§2)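 Primary screen of approved and investigational compounds on cells in growth media at 37 degrees C, 5% CO2. MIPE set at 11-point and NPC set at 8-point dilutions; viability scored by ATP-based luminescence at 48 hours.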

Test [4] can be described thus: qHTS of pediatric cancer cell lines to identify multiple opportunities for drug repurposing: Primary screen for MG 63 (6-TG R) cells (AID 1347105). Further: nearly all actives have a fitted effect of over 50% in size. The method, boiled down:
as §2

Test [5] in a line: qHTS of pediatric cancer cell lines to identify multiple opportunities for drug repurposing: Primary screen for control Hh wild type fibroblast cells (AID 1347106).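 Further: series mostly up to about 46 µM; a drop in luminescence marks cytotoxicity and a rise apparent proliferation; nearly all actives have a fitted effect of over 55% in size.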 An outline of the steps:
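Cells (500-1,000/well) in growth media were settled 5 h at 37 degrees C, then given compounds for 48 h. Viability was read as CellTiter-Glo luminescence. Primary runs used MIPE at 11 points (0.78 nM-46 µM) and NPC at 8 points (0.59 nM-46 µM); follow-ups used 11 points.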

A short description of test [6]: qHTS of pediatric cancer cell lines to identify multiple opportunities for drug repurposing: Primary screen for Rh30 cells (AID 1347107). Further: series mostly up to about 46 µM; nearly all actives have a fitted effect of over 75% in size. The method, boiled down:
as §1

Test [7] can be described thus: qHTS of pediatric cancer cell lines to identify multiple opportunities for drug repurposing: Primary screen for Rh41 cells (AID 1347108).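 Further: series mostly up to about 46 µM; luminescence drop marks cytotoxic hits; nearly all actives have a fitted effect of over 70% in size.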 The method, boiled down: as §2
Test [8] can be described thus: qHTS of pediatric cancer cell lines to identify multiple opportunities for drug repurposing: Confirmatory screen for NB1643 cells (AID 1347109). Further: nearly all actives have a fitted effect of over 45% in size. Further: potency means the concentration at half of the fitted maximal effect. The method, boiled down:
as §1

A short description of test [9]: qHTS of pediatric cancer cell lines to identify multiple opportunities for drug repurposing: Confirmatory screen for A673 cells (AID 1347110).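 Further: cells exposed to compound for 48 h before the viability read; nearly all actives have a fitted effect of over 65% in size.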 Further: potency means the concentration at half of the fitted maximal effect. The method, boiled down:
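Cells plated at 500-1,000/well were treated five hours later with multi-point dilutions up to 46 µM final. After two days, CellTiter-Glo was added and luminescence read.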

The nature of test [10]: qHTS of pediatric cancer cell lines to identify multiple opportunities for drug repurposing: Confirmatory screen for SK-N-MC cells (AID 1347111).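 Further: cells exposed to compound for 48 h before the readout; nearly all actives have a fitted effect of over 70% in size.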 Further: potency means the concentration at half of the fitted maximal effect. The method, boiled down:
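Seed 500-1,000 cells/well; rest 5 h at 37 degrees C. Pin-transfer compounds, 11-point titration. Incubate 48 h. Add CellTiter-Glo, 15 min RT, read luminescence.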

SMILES strings stand for the structures. Results filed as inconclusive are left out. Values without a mark were called inactive. Calls of active or inactive are those of the source. The call rests on the fitted dose curve; in most records, active means well fitted curve in the direction sought with a large enough effect; inconclusive means small, poorly fitted or top-dose-only effect, or another doubt; inactive means no such curve, though single readings can be large; an effect the other way counts as inactive or inconclusive.

Regarding `CCC(=O)c1ccc(O)cc1`, the Potency entry in test [1], in [2], in test [3], in test [4] and in [7] was “inactive” throughout. Also, the outcome in test [5] and in test [6] was inactive.
In the case of `NCC(=O)CCC(=O)O`, the Potency entry in test [1], in test [2], in test [3], in test [4] and in test [7] was “inactive” throughout. The compound was classed as inactive in [5] and in test [6].
Regarding `CCn1cc(C(=O)O)c(=O)c2cnc(N3CCNCC3)nc21`, the Potency entry in [1], in [2], in test [3], in [4] and in [7] was “inactive” in each case. In addition, the call in test [5] and in test [6] was inactive.
In the case of `CNC(=O)Oc1ccc2c(c1)[C@]1(C)CCN(C)[C@@H]1N2C`, the Potency entry in [1], in test [2], in [3], in test [4] and in test [7] was “inactive” in each case. The call in [5] and in [6] was inactive.
Take `O=C(O)c1ccccn1`: the Potency result in test [1], in [2], in test [3], in test [4] and in test [7] was “inactive” in each case. The outcome in test [5] and in test [6] was inactive.
Consider `COc1cc2[nH]c(=O)[nH]c(=O)c2cc1OC`, for which the Potency entry in [1], in [2], in test [3], in [4] and in test [7] was “inactive” throughout. Besides, the call in [5] and in [6] was inactive.
Consider `O=S(=O)(O)NC1CCCCC1`, for which the Potency result in test [1], in test [2], in test [3], in test [4] and in test [7] was “inactive” each time. Also, the result in test [5] and in [6] was inactive.
With `NC(=O)NC(=O)Cc1ccccc1`, the Potency result in [1], in test [2], in test [3], in test [4] and in [7] was “inactive” in each case. The compound was called inactive in [5] and in [6].
With `CN(C)CC[C@@H](c1ccc(Cl)cc1)c1ccccn1`, the Potency entry in [1], in test [2], in [3], in [4] and in test [7] was “inactive” throughout. The compound was called inactive in test [5] and in [6].
Regarding `CCOC(CN1CCN(CC(C)C(=O)c2ccccc2)CC1)c1ccccc1` (stereo not drawn), the Potency result in test [1], in [2], in test [3], in test [4] and in test [7] was “inactive” in each case. Moreover, the compound was called inactive in test [5] and in [6].
Consider `COc1ccc2c(c1)C(=O)N(CCc1ccc(S(=O)(=O)NC(=O)NC3CCCCC3)cc1)C(=O)C2(C)C`, for which the Potency result in test [1], in test [2], in [3], in test [4] and in test [7] was “inactive” throughout. Also, the compound was called inactive in test [5] and in [6].
`CC(C)(C)C(=O)C(Oc1ccc(Cl)cc1)n1ccnc1` (stereo not drawn): the Potency entry in test [1], in test [2], in test [3], in test [4] and in test [7] was “inactive” each time. In addition, the result in test [5] and in test [6] was inactive.
As to `NC(=O)N/N=C/c1ccc([N+](=O)[O-])o1`, the Potency result in test [1], in [2], in test [3], in [4] and in [7] was “inactive” throughout. For the same compound, the result in test [5] and in [6] was inactive.
Regarding `CC1(C)Oc2ccc(C#N)cc2[C@@H](N2CCCC2=O)[C@@H]1O`, the Potency entry in test [1], in test [2], in [3], in [4] and in test [7] was “inactive” throughout. Also, the compound was classed as inactive in test [5] and in test [6].
Consider `CCOc1ccc2ccccc2c1C(=O)N[C@@H]1C(=O)N2[C@@H]1SC(C)(C)[C@@H]2C(=O)O`, for which the Potency entry in test [1], in test [2], in test [3] and in test [4] was “inactive” throughout. Further, the call in test [6] was inactive.
On to `COc1ccccc1O`, for which the Potency result in [1], in [2] and in [3] was “inactive” throughout. Besides, the outcome in test [5] and in test [6] was inactive.
Take `CCCCCCCCCCCCOS(=O)(=O)O`: the Potency result in test [1], in test [2], in test [3], in test [4] and in [7] was “inactive” each time. Also, the compound was called inactive in test [6].
Regarding `N[C@H]1C(O)O[C@H](CO)[C@@H](O)[C@@H]1O` (stereo partly drawn), the Potency entry in [1], in test [2], in test [3], in test [4] and in [7] was “inactive” each time. Besides, the compound was classed as inactive in test [6].
As for `O=C(Oc1ccccc1C(=O)O)c1ccccc1O`, the Potency result in test [1], in [2], in [3], in test [4] and in test [7] was “inactive” in each case. Moreover, the call in test [6] was inactive.
On to `CSc1ccc2c(c1)N(CCC1CCCCN1C)c1ccccc1S2` (stereo not drawn), for which the Potency in [1] was 16.8 µM (active); in test [2], 17.4 µM (active); in [3] it was 26.6 µM (active). For the same compound, the outcome in test [5] was inactive.
Take `CN(N=O)C(=O)N[C@@H]1[C@@H](O)[C@H](O)[C@@H](CO)O[C@@H]1O`: the Potency entry in test [1], in test [2], in [3], in [4] and in test [7] was “inactive” in each case. Also, in test [6], the call was inactive.
On to `CO/N=C(\C(=O)N[C@@H]1C(=O)N2C(C(=O)O)=C(CSc3nc(=O)c(O)nn3C)CS[C@H]12)c1csc(N)n1`, for which the Potency entry in [1], in test [2], in [3], in test [4] and in [7] was “inactive” throughout. The compound was called inactive in test [6].
For `CCCCCCCCCCCCCCCC(=O)NCCO`, the Potency entry in test [1], in test [2] and in test [3] was “inactive” each time. Besides, the outcome in test [5] and in test [6] was inactive.
For the compound `CCCCC/C(C=O)=C\c1ccccc1`, the Potency entry in [1], in test [3] and in test [4] was “inactive” in each case. Further, the Potency in [2] was 0.001 µM (active); in test [8] it was 7.37 µM (active); in test [9], 2.93 µM (active); in test [10], 9.27 µM (active). Further, the result in test [5] and in test [6] was inactive.
As to `Cc1cc2c(cc1S(N)(=O)=O)S(=O)(=O)CCC2`, the Potency entry in test [1], in [2], in [3], in test [4] and in test [7] was “inactive” each time. Besides, the compound was classed as inactive in [5] and in test [6].
Consider `COC(=O)[C@H]1[C@H]2C[C@@H]3c4[nH]c5cc(OC)ccc5c4CCN3C[C@H]2C[C@@H](OC(=O)COc2ccc(OC)cc2)[C@@H]1OC`, for which the Potency result in test [1], in test [2] and in test [3] was “inactive” throughout. Also, the call in [5] and in test [6] was inactive.
Regarding `O=C1N=C(O)CN1/N=C/c1ccc(-c2ccc([N+](=O)[O-])cc2)o1`, the Potency result in [1], in test [2], in test [3], in test [4], in [7] and in test [8] was “inactive” throughout. The Potency result in test [9] and in [10] was “inactive” throughout. The call in test [5] and in [6] was inactive.
